Compound activity as filed in PubChem.
The list is not random: actives were taken first. Their share in the collection is about 3.5%.
TEAD-YAP block: TEAD-YAP interaction inhibition; inhibition, % at 9.12 µM; actives 1.4% (n = 640,000); HEK-TIYL cells, TEAD-Gal4/YAP UAS-luciferase luminescence; AID 1259422; in the data active = inhibition above about 32%
MITF inh: inhibitors of human MITF; AlphaScreen MITF homodimerization, bead proximity signal; actives 0.91% (n = 650,000); inhibition, % at 2.6 µM; O75030; in the data active = inhibition above about 50%
FBW7 act: activators of human E3 ligase FBW7; AlphaScreen FBW7–phospho-cyclin E peptide binding, activator screen; normalized activity (activation), % at 26.1 µM; actives 0.13% (n = 650,000); AID 1259310; in the data active = normalized activity above about 1.9%;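 note: purified mutant Fbw7 with reduced substrate affinity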
GPR151 ag: activates the human receptor GPR151 | AID 1508602 | Q8TDV0 | PathHunter beta-arrestin GPR151 cells, luminescence | activation, % at 11.2 µM | actives 1% (n = 650,000); in the data active = activation above about 4.9%
Target sequence (Q8TDV0 whole entry, looked up): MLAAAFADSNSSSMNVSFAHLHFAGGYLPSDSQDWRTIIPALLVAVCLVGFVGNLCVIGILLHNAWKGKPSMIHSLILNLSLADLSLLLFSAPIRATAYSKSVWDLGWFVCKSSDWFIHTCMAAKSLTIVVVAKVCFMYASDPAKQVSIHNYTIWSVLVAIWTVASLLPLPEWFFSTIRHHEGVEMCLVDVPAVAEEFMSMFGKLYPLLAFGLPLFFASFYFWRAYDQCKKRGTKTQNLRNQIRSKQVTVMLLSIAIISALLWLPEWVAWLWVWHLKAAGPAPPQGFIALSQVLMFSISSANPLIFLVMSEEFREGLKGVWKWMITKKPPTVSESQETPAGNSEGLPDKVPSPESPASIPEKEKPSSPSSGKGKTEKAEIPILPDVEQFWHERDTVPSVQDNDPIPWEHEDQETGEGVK
MITF confirm: human MITF inhibition, confirmation | inhibition, % at 2.6 µM | shares compounds with MITF inh | AID 1259372 | AlphaScreen MITF homodimerization, biotin/His-MITF beads | actives 16% (n = 4,700);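 active = inhibition above a cutoff derived from the DMSO control wells, cut at about 28% in these data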;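 note: inhibitors lower the bead chemiluminescence by keeping MITF from dimerizing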
AlphaScreen intf2: AlphaScreen optical interference, counter-screen | actives 7.6% (n = 4,700) | shares compounds with MITF inh | LysRS AlphaScreen counterscreen, signal interference, triplicate | inhibition, % at 2.6 µM;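 active = inhibition above a cutoff derived from the DMSO control wells, cut at about 30% in these data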
Each line names hits and unclear results; the compound was inactive in the other large screens (follow-up assays come after a bar, where shown).

Cc1[nH][nH]c(=O)c1C(c1ccccc1OCc1ccc(Br)cc1)c1c(C)[nH][nH]c1=O	MITF inh 66 | MITF confirm 46 | AlphaScreen intf2 inactive
O=C(Nc1ccccc1)c1ccnc(-c2ccc(C(=O)NC3CC3)cc2)c1	none
O=C(NCC1Cc2cc(-c3cnccn3)ccc2O1)c1cccc(N2CCCC2=O)c1 (stereo unspecified)	MITF inh 51.9 | MITF confirm inactive | AlphaScreen intf2 inactive
CCN(CC)S(=O)(=O)c1cc(NC(=O)C(CCSC)NC(N)=O)ccc1C (stereo unspecified)	none
CN(C)CCCN(CCCN(C)C)Cc1ccc(F)cc1	MITF inh 63.7 | MITF confirm inactive | AlphaScreen intf2 inactive
Cc1[nH]c2ccccc2c1C(=O)COC(=O)CC(NC(N)=O)c1ccc(Cl)cc1 (stereo unspecified)	none
Cc1cc(Cl)ccc1OCCCC(=O)N/N=C/c1ccccc1O	none
O=C1C(=O)N(Cc2ccc(Cl)c(Cl)c2)c2ccc([N+](=O)[O-])cc21	none
O=C(Nn1cnc2ccccc2c1=O)c1ccc(Cl)cc1Cl	none
O=C(CCC(=O)Nc1ccc(F)cc1)N/N=C/c1ccccc1F	none
CC(C)(C)C(=O)CN1C(=O)COc2ccccc21	MITF inh 67.0 | MITF confirm inactive | AlphaScreen intf2 inactive
O=C(Nc1ccc(O)cc1)c1cc(S(=O)(=O)N2CCCC2)ccc1Cl	MITF inh 70 | MITF confirm inactive | AlphaScreen intf2 inactive
COCCN(C1CCN(CCc2ccc(Cl)cc2)CC1)S(=O)(=O)c1cccs1	MITF inh 63 | MITF confirm inactive | AlphaScreen intf2 inactive
COCCNC(=O)C(=O)NCc1ccco1	none
Cc1ccc(N(CCCCN2C(=O)c3ccccc3C2=O)C(=O)c2ccc([N+](=O)[O-])cc2)cc1	MITF inh 64 | MITF confirm inactive | AlphaScreen intf2 inactive
O=C(/C=C/c1ccc(F)cc1)c1ccc(N2CCOCC2)cc1	none
CCN(CC)S(=O)(=O)c1cc(C(=O)Nc2ccc(Br)cc2)ccc1Br	none
COc1cc(Nc2ncnc3c2nc(Nc2cccc(N(C)C)c2)n3C(C)C)cc(OC)c1OC	none
Cc1ccc(OCCN2CCCC(C)C2)c([N+](=O)[O-])c1 (stereo unspecified)	MITF inh 58 | MITF confirm inactive | AlphaScreen intf2 inactive
FC(F)(F)c1ccccc1CN1CCN(C2CCCCCC2)CC1	MITF inh 78 | MITF confirm inactive | AlphaScreen intf2 inactive
CCOC(=O)C1CCN(Cc2ccc(C(F)(F)F)cc2)CC1	MITF inh 51 | MITF confirm inactive | AlphaScreen intf2 inactive
CCc1nnc2sc(-c3ccc(NC(=O)C(C)(C)C)cc3)nn12	MITF inh 53.8 | MITF confirm inactive | AlphaScreen intf2 inactive
Cc1cccc(NC2=C(C(=O)c3ccc(Cl)cc3)C(c3ccc(F)cc3)N(CCCCCC(=O)O)C2=O)c1 (stereo unspecified)	MITF inh 79 | MITF confirm inactive | AlphaScreen intf2 inactive
CCOC(=O)c1c(-c2ccc(OC)cc2)csc1NC(=O)CN1CCOCC1	MITF inh 71 | MITF confirm inactive | AlphaScreen intf2 inactive
COCCNC(=O)CCCCn1c(=S)[nH]c2c([nH]c3ccc(OC)cc32)c1=O	MITF inh 52 | MITF confirm inactive | AlphaScreen intf2 41
CCCCN(CC)c1ncnc2sc(C)c(C)c12	MITF inh 51 | MITF confirm inactive | AlphaScreen intf2 inactive
CCN1CCN(CC(=O)Nc2ccccc2)CC1	MITF inh 59 | MITF confirm inactive | AlphaScreen intf2 inactive
O=C(/C=C/Nc1ccc(F)cc1F)c1ccco1	TEAD-YAP block 63.8
CCN1C(=O)NC(c2ccc([N+](=O)[O-])cc2)C(C(=O)OCCOc2ccccc2)=C1C (stereo unspecified)	none
CCCCN(CC)S(=O)(=O)c1ccc(C(=O)Nc2sc3c(c2C(=O)OC)CCN(C(=O)OCC)C3)cc1	none
Cc1[nH]ncc1-c1ccc(NC(=O)[C@@H]2Cc3ccccc3CN2)c(OCCN(C)C)c1	MITF inh 66.5 | MITF confirm inactive | AlphaScreen intf2 inactive
COC(=O)c1cccc(NC(=O)c2ccc[n+](C)c2)c1	none
CCc1nnc(NS(=O)(=O)c2ccc(NC(=O)c3ccccc3F)cc2)s1	none
CCCC(=O)Nc1ccc(S(=O)(=O)NCCc2ccc3c(c2)CCCN3C)cc1	none
CCCS(=O)(=O)N1CCN(Cc2ccc(OC)cc2OC)CC1	none
CC(=O)N1CCC(O)(c2ccc(F)cc2)CC1	none
O=C1CCCN1C(=O)CN1CCOCC1	MITF inh 53 | MITF confirm inactive | AlphaScreen intf2 inactive
Cc1ccc(C(=O)N2CCN(c3nc(-c4ccccc4)c4cc(Br)ccc4n3)CC2)cc1	none
CCOc1ccccc1OCCN1CCN(Cc2ccccc2)CC1	MITF inh 64 | MITF confirm inactive | AlphaScreen intf2 inactive
Cc1ccc(NC(=O)c2sc3nc4c(c(-c5ccco5)c3c2N)CCCC4)cc1	MITF inh 51.2 | MITF confirm inactive | AlphaScreen intf2 inactive
CCCCCC(O)(CCCCC)C(=O)NN1CCCCC1	MITF inh 72 | MITF confirm inactive | AlphaScreen intf2 inactive
COc1ccc(NC(=O)C2CC(=O)NC(=Nc3ccc(C)c(C)c3)S2)cc1 (stereo unspecified)	none
O=C(CSc1nc2[nH]ncc2c(=O)n1-c1cccc(C(F)(F)F)c1)Nc1ccc2c(c1)OCCO2	none
Cc1n[nH]c(=S)n1/N=C/c1ccccc1F	MITF inh 70.0 | MITF confirm inactive | AlphaScreen intf2 inactive
COc1ccc(CN2CCCC(C(=O)N3CCCC3)C2)cc1 (stereo unspecified)	none
COc1cccc(CN2CCC(N3CCN(c4ccccc4F)CC3)CC2)c1	MITF inh 73 | MITF confirm inactive | AlphaScreen intf2 inactive
COc1ccc2c(c1)OC(C)CN(CCC(=O)NCc1cn[nH]c1-c1ccccc1)C2 (stereo unspecified)	none
CC(=O)Oc1ccc(C(=O)Nc2cccc(F)c2)cc1	none
